Tests used:
Type in all cases: functional
[1] = target: Solute carrier family 2, facilitated glucose transporter member 1 (Homo sapiens) (UniProt P11166); assay: ST_JUDE_LEISH: Cytotoxicity at 2uM final concentration against transgenic Leishmania Mexicana promastigotes LmGLUT1 that are glucose transport deficient and complemented with the human glucose transporter GLUT1. Activity is measured by DNA content using SYBR green in vitro
[2] = target: Hexose transporter 1 (Plasmodium falciparum) (UniProt O97467); assay: ST_JUDE_LEISH: Cytotoxicity at 2uM final concentration against transgenic Leishmania Mexicana promastigotes LmPfHT that are glucose transport deficient and complemented with the Plasmodium falciparum hexose transporter. Activity is measured by DNA content using SYBR green in vitro
[3] = target: Glucose transporter (Leishmania mexicana) (UniProt O61059); assay: ST_JUDE_LEISH: Cytotoxicity at 2uM final concentration against transgenic Leishmania Mexicana promastigotes LmGT2 that are glucose transport deficient and complemented with the L. Mexicana glucose transporter 2. Activity is measured by DNA content using SYBR green in vitro

Sequence of Solute carrier family 2, facilitated glucose transporter member 1 (Homo sapiens) (P11166 whole entry): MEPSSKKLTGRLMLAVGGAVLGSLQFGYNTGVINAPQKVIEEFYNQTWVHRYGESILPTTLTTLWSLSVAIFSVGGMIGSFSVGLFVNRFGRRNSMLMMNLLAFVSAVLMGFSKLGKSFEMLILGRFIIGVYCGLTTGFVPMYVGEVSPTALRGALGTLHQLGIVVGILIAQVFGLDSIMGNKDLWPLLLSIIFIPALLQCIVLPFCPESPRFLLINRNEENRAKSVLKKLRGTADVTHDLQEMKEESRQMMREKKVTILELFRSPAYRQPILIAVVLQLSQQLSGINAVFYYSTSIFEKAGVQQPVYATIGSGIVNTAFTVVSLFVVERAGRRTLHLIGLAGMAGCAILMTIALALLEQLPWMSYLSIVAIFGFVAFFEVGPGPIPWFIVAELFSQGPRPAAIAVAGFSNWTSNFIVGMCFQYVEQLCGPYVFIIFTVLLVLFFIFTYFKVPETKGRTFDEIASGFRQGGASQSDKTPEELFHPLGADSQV

Structure (SMILES)	inhibition [1]	inhibition [2]	inhibition [3]
COc1ccccc1-c1ccc2nnc(SCC(=O)Nc3ccc4c(c3)OCCO4)n2n1	4.56%	4.26%	3.67%
COc1ccc(Cn2c(Nc3cccc(C(F)(F)F)c3)nc3cc(C(=O)NC4CC4)cnc32)cc1Cl	-1.9%	-0.56%	-3.22%
CN1CCN(Cc2cc3cc(NC(=O)/C=C/c4ccc(Cl)cc4)ccc3s2)CC1	4.5%	0.55%	1.01%
CCCN1CCC=C(c2cccc(Nc3nccc(Nc4cc(OC)ccc4C)n3)c2)C1	11.2%	11.9%	10%
COc1ccc2nccc([C@@H](O)CN3CCC(NCc4cc5cc(Cl)ccc5[nH]4)CC3)c2c1	12.5%	28.1%	2.75%
CC[C@H](C)CNC(=O)c1ccnc(-c2ccc(CNCCCc3ccccc3)cc2)c1	1.95%	1.1%	-0.91%
Cc1nnc2c(NC(=O)NC3CCCC3)cc3ccc(-c4cccc(CN5CCN(C)CC5)c4)cc3n12	6.21%	6.49%	5.53%
CC(=O)Nc1ccc(S(=O)(=O)N2CCN(c3nc(NC4CCCC4)c4ccccc4n3)CC2)cc1	0.69%	3.35%	2.94%
C=C(F)c1sc(CNCCCNc2nc3ccccc3[nH]2)c(C)c1Br	57.5%	73.8%	68.7%
CC1(C)N=C(N)N=C(N)N1OCCCOc1cc(Cl)c(Cl)cc1Cl	3.4%	4.05%	2.71%
O=C(NCc1ccc(Cl)c(Cl)c1)c1ccc(C2CCN(Cc3ccc4[nH]cnc4c3)CC2)cc1	2.71%	1.42%	0.28%
Cc1cc(CNCCCCCNCc2cccc([N+](=O)[O-])c2)ccc1O	1.94%	1.39%	1.29%
Cc1cccc(CNc2ncc(C)c(NCCC(=O)Nc3ccccc3)n2)c1	15.3%	12.7%	6.61%
Clc1ccc2c(NN=Cc3ccccc3)ccnc2c1	7.48%	6.89%	7.07%
CCCCCCCNc1cc(C)nc2ccc(OC)cc12	16.5%	9.23%	12.4%
COc1ccc2ccccc2c1CNCC1CCN(CC2CCCCC2)CC1	1.54%	-0.57%	-1.88%
Clc1ccc(CCNCCCCCCNCCc2ccc3c(c2)OCO3)cc1	8.05%	8.53%	7.21%
COc1ccc(NC(=O)c2ccc(NC(=O)c3ccc(Cl)cc3)cc2)cc1N1CCN(C)CC1	4.33%	4.66%	3.5%
COc1ccc(-c2ccc(NC(=O)c3cccs3)cc2)cc1CN1CCCN(C)CC1	3.24%	3.15%	-1.12%
COc1ccc(CCNCCCCCCNCCc2ccc(Cl)cc2)c(Cl)c1OC	73.4%	16.7%	102%
N#Cc1cccc(NC(=O)Nc2ccc(-c3csc(-c4nc5ccccc5[nH]4)c3)cc2)c1	7.99%	9.33%	3.91%
O=C(C1CCN(c2nnnn2-c2ccccc2)CC1)N1CCc2ccccc2C1	13%	15.6%	14.1%

Structure (SMILES)	inhibition [1]	inhibition [2]	inhibition [3]
CC(C)Cn1ccc2c3c(N)nc(N)nc3ccc21	27.1%	47.5%	17%
Cc1c(CNCCCNc2cc(=O)c3ccccc3[nH]2)sc(/C=N/O)c1Br	5.48%	3.79%	5.31%
Clc1ccc(C2CCN(CCCOc3ccc4c(c3)CCNCC4)CC2)cc1	56.8%	40.9%	75.7%
CNCCNc1nccc(N2CCc3ncnc(Nc4ccc(OCc5cccc(F)c5)c(Cl)c4)c3C2)n1	3.85%	5%	2.3%
COc1cc2ncnc(Nc3ccc(OCc4ccccc4Br)c(OC)c3)c2cc1OC	1.37%	0.69%	-0.16%
Cc1[nH]c(C)c(-c2ccc(-c3cc(C(F)(F)F)cc(C(F)(F)F)c3)nc2)c(=O)c1Br	4.9%	5.44%	5.42%
COc1ccc(CCNCCCCCNCCc2ccc(Cl)cc2)cc1OC	7.58%	6.09%	6.63%
Cc1sc(CNCCCNc2cc(=O)c3ccccc3[nH]2)c(I)c1C	3.11%	2.66%	1.68%
COc1c(CNCCCCCCNCc2cc(Cl)c3ccccc3c2OC)cc(Cl)c2ccccc12	1.94%	7.04%	-0.2%
N=C(N)NC(=O)Nc1cc(Cl)c(F)c(Cl)c1	3.91%	4.24%	0.63%
CC(C)Cn1c(Sc2ccc(C#N)c([N+](=O)[O-])c2)nnc1-c1ccccc1	6.46%	6.58%	3.76%
CCCCNc1nccc2ccc(-c3ccncc3)cc12	3.45%	4.02%	4.26%
O=[N+]([O-])c1cccc(S(=O)(=O)N2CCN(CC(O)COc3ccc(-c4ccccc4)cc3)CC2)c1 (centres undefined)	1.04%	1.75%	4.46%
CS(=O)(=O)NCCCNCc1ccc(-c2ccc(-c3nc4cc(C(F)(F)F)ccc4[nH]3)cc2)cc1	2.14%	2.39%	1.11%
O=C(Nc1cccc(C(F)(F)F)c1)NC1CCN(c2ccnc3ccccc23)C1 (centres undefined)	1.65%	-0.4%	6.33%
CC(C)COc1ccc(Cl)cc1Nc1nc(-c2nc3ccccc3[nH]2)cs1	2.76%	1.35%	1.01%
CN(c1ccc(NC(=O)Nc2cccc(Cl)c2)cc1)c1ccnc(N)n1	-0.39%	1.34%	-0.01%
CC(=O)c1sc(NC(=O)Nc2ccc(C)cc2C)nc1C	14%	8.74%	3.63%
CCOCc1cnc(C)nc1NCC(=O)c1c(C)[nH]c2cc(C)ccc12	-0.21%	-0.79%	-0.44%
Cc1cc(F)ccc1[C@H]1CNCCN1C(=O)N(C)C(C)(C)c1cc(C(F)(F)F)cc(C(F)(F)F)c1	-0.57%	-1.23%	-1.4%
Cc1ccccc1CNC(=O)Nc1cccc(-c2csc(NC(=N)N)n2)c1	0.55%	0.56%	4.51%
